Only some compounds are listed: those with a hit (about 4.5% of all), similar ones and a draw of the others.
CSC inhib: cancer stem cell inhibition; 300,000 compounds, 1.1% hits; inhibition, % at 7.5 µM; cancer stem cell-like cells viability, luminescence; in the data active = inhibition above about 75%; tested in HMLE shEcad cells
697 NFkB inh: inhibitors of the PMA/ionomycin-induced NF-kB reporter in 697 B cells | 697 B-cell NF-kB luciferase reporter, 16 h | inhibition, % at 4 µM | 330,000 compounds, 0.33% hits | AID 435022; in the data active = inhibition above about 35%
Gli-Sufu antag: Gli-Sufu pathway antagonism | AID 588413 | inhibition, % at 5 µM | Sufu-KO-LIGHT fibroblasts, Gli luciferase reporter luminescence | 340,000 compounds, 0.74% hits;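 active = inhibition above about 55%, limit read from the data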;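 note: 0% = DMSO-treated cells and 100% = wells with medium but no cells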
aSyn UTR inh: 5' untranslated region of α-synuclein, MLPCN primary screen | alpha-synuclein 5'UTR reporter, inhibitor activity | inhibition, % (tested at 7.5 µM) | 300,000 compounds, 0.82% hits | AID 1813; in the data active = inhibition above about 60%;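 note: H4 neuroglioblastoma cells stably carrying SNCA 5'UTR luciferase fusion; 0% = DMSO wells and 100% = positive control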
Jurkat NFkB inh: inhibitors of the PMA/ionomycin-induced NF-kB reporter in Jurkat cells; 330,000 compounds, 0.53% hits; inhibition, % at 4 µM; PMA/ionomycin-induced NF-kB luciferase reporter, luminescence; AID 435003; in the data active = inhibition above about 50%
Mdm2-MdmX inh: disrupts the human Mdm2-MdmX interaction; O15151+Q00987; SaOS-2 split-luciferase Mdm2/MdmX complementation, luminescence; inhibition, % at 8 µM; 330,000 compounds, 3% hits;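 active = inhibition of at least 50% at 8 µM in the primary screen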
Target sequence (O15151 whole entry, looked up): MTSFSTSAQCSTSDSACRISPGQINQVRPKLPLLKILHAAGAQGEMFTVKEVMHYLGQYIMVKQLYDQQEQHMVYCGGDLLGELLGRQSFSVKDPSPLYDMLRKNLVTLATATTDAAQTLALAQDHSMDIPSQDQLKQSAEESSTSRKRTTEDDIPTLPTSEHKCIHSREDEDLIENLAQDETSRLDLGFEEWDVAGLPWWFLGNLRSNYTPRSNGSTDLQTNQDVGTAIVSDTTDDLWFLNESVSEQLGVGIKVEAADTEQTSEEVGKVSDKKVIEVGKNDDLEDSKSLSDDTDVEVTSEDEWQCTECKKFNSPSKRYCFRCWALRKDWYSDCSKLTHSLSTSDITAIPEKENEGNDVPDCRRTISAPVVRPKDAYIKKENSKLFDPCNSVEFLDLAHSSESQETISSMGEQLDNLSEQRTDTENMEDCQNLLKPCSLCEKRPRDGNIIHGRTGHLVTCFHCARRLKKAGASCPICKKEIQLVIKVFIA
Target sequence (Q00987 whole entry, looked up): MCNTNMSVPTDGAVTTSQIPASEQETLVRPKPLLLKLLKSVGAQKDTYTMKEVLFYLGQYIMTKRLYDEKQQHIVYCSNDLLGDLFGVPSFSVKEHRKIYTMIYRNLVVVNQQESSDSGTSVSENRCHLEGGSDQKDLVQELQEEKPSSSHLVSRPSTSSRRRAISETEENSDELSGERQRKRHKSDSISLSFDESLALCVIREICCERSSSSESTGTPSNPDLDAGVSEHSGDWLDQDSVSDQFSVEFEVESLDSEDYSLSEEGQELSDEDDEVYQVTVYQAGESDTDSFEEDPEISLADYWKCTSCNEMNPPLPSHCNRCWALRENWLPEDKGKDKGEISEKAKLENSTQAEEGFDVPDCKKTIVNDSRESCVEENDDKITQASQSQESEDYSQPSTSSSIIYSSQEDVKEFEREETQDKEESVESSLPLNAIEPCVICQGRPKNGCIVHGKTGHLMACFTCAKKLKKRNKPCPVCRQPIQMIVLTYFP
Starred values were filed as active, the others as inactive; u = inconclusive; x = no result given.

SMILES | CSC inhib | 697 NFkB inh | Gli-Sufu antag | aSyn UTR inh | Jurkat NFkB inh | Mdm2-MdmX inh
COc1ccc(N(Cc2ccccc2)N=O)cc1 | -1 | -7 | -5 | 0 | 3 | 10
CC(=O)c1ccc(OCC(C)Oc2ccc(C#N)cc2)cc1 (stereo not drawn) | 1 | -9 | 1 | -1 | 4 | -6
Cc1ccc(C(=O)Nc2nnc(SCC(=O)N3CCCc4ccccc43)s2)cc1 | 9 | -77 | -50 | 74* | -11 | -77
CCC(c1nnnn1C(C)(C)C)N1CCN(c2cc(Cl)ccc2C)CC1 (stereo not drawn) | 1 | 8 | 3 | 9 | 15 | 14
CCCCNc1nc(Nc2ccc(C)c(Cl)c2)c2cnn(C)c2n1 | 82* | -51 | 46 | -1 | -17 | 3
O=[N+]([O-])c1ccc(N=Nc2c(Cl)cc(O)cc2Cl)cc1 | 110* | x | 24 | u | x | x
S=c1[nH]nc(C2CCCCC2)n1Cc1ccccc1 | 0 | 2 | 34 | 32 | 3 | -14
Cc1cc2c(NCCc3ccccc3)ncnc2s1 | 17 | -23 | x | -64 | 10 | -12
N#Cc1c(NC(=O)c2ccccc2Cl)n(Cc2ccccc2)c2nc3ccccc3nc12 | 112* | x | 5 | x | x | x
Cc1cccc(NC(=S)N/N=C/c2c[nH]c3ccccc23)c1 | 79* | -82 | -42 | -65 | 36 | 44
COc1ccc(/C=C/c2cc(C(=O)O)c3ccccc3n2)cc1 | 4 | -90 | -22 | 81* | 19 | -5
COc1cc(NC(=O)Nc2cccc(Cl)c2)c(OC)cc1NC(=O)CN1CCCCC1 | 115* | 21 | 21 | -2 | -20 | 39
Cc1nc(CC(C)C)cc(C(=O)N2CCCC(CNS(=O)(=O)c3cccs3)C2)n1 (stereo not drawn) | -3 | 22 | -3 | -12 | 8 | 20
O=C(NNc1ccccc1)C(=O)N1CCCCC1 | 111* | 18 | 4 | 6 | 6 | 16
O/N=C/c1ccnc(SCc2ccc(Cl)cc2)n1 | 80* | 16 | 2 | x | -23 | 16
O=C(Nc1ccc2c(c1)CCC2)c1cc(S(=O)(=O)Nc2ccc(F)cc2)c(Cl)cc1Cl | 109* | -12 | 3 | -33 | 4 | 45
CCc1nc(N2CCCCC2C)c2oc3ccccc3c2n1 (stereo not drawn) | 102* | -6 | 2 | -2 | 12 | 48
Cc1ccc2nc(C)c3c(c2c1)OC(C(C)(Cl)Br)C3 (stereo not drawn) | 0 | -42 | 7 | 10 | 18 | 10
O=C(Nc1nc2ccc(SC(F)F)cc2s1)c1ccc(NS(=O)(=O)c2ccc(F)c(F)c2)cc1 | 79* | -40 | -14 | -59 | -32 | -23
COc1ccccc1NC(=O)c1c(Nc2ccccc2F)sc(C(=O)Nc2cccc(Cl)c2)c1N | 83* | 11 | 0 | -61 | -9 | 37
Cc1ccccc1C1CC(=O)Oc2cc(O)ccc21 (stereo not drawn) | x | 3 | 2 | x | x | -3
COc1cc(-c2cc(=O)c3c(O)c(OC)c(OC)c(O)c3o2)ccc1O | -12 | 0 | 5 | 87* | -42 | 6
Cc1cccc(NC(=O)C2C3C=CC(O3)C2C(=O)O)c1 (stereo not drawn) | -9 | -10 | x | 2 | 5 | 4
Cc1nc(-c2ccc(S(=O)(=O)NCc3ccccn3)s2)cs1 | -15 | 2 | -2 | 1 | -2 | 13
O=C1/C(=C/c2ccccc2)CCCc2ccccc21 | 15 | -88 | -5 | -24 | -97 | 7
SMILES | CSC inhib | 697 NFkB inh | Gli-Sufu antag | aSyn UTR inh | Jurkat NFkB inh | Mdm2-MdmX inh
O=C(CSc1nnc(-c2ccccc2NC(=O)c2ccccc2)o1)OC1CCCCC1 | -8 | 18 | -7 | x | 1 | -11
CC1CCCN(C(=O)C2CCN(C(=O)Nc3ccccc3)CC2)C1 (stereo not drawn) | x | 8 | -8 | x | 11 | 2
CC(C)Cn1cnc2c(Sc3c([N+](=O)[O-])ncn3C)nc(N)nc21 | x | x | 3 | x | x | x
CCOc1cccc2sc(N(CCN(C)C)C(=O)CCS(=O)(=O)c3ccccc3)nc12 | -7 | 5 | 3 | -8 | -5 | -26
CCCN(CC1CC1)c1nc(C)nc(Nc2c(Cl)cc(Cl)cc2Cl)c1Cl | 86* | -3 | 0 | 1 | 17 | 41
CCOC(=O)c1ccc(CC2S/C(=C(\C#N)C(C)=O)NC2=O)cc1 (stereo not drawn) | 12 | -12 | 5 | -8 | 2 | 4
O=C(CNC(=O)c1cncc(Br)c1)Nc1ccc(F)c(F)c1F | -27 | 10 | 16 | 5 | 8 | 8
CS(=O)(=O)c1nc(-c2ccccc2)cc(C(F)(F)F)n1 | 107* | -103 | 23 | -111 | 31 | -32
CCN(CC)CCNC(=O)c1cn(CC)c2ccc(S(=O)(=O)N3CCc4ccccc4C3)cc2c1=O | -9 | 11 | 5 | 4 | -4 | 18
Cc1ccc(C(=O)NNC(=O)c2ccc(S(=O)(=O)N3CCCCC3)cc2)cc1 | -1 | 9 | -24 | x | 5 | 1
Cc1nnc(SCC(=O)Nc2nccs2)o1 | -5 | 4 | 3 | -7 | -8 | 0
Cc1cc(-c2onc(C)c2C(=O)Nc2ccc(C(F)(F)F)cc2)no1 | -4 | -4 | 1 | 37 | 9 | 23
O=C(NCC1CCCO1)c1ccccc1NS(=O)(=O)c1ccc(F)cc1 (stereo not drawn) | x | -11 | -28 | x | -16 | 14
Cc1ccc(C)c(Cn2c(O)c(N=NC(=S)Nc3ccccc3F)c3ccccc32)c1 | 3 | -10 | 9 | 72* | 19 | 42
O=C(NNc1ccccc1Br)C(=O)n1ccc2ccccc21 | 85* | -49 | -1 | -30 | -7 | -6
Cc1ccc(NNC(=O)c2ccno2)cc1Cl | 97* | -17 | -10 | 2 | 7 | -4
CCCn1c(=O)c(C(=O)NCc2ccccc2OC)c(O)c2ccccc21 | 43 | -46 | 11 | -2 | -13 | 4
COc1ccc(NC(=O)CSc2nc(C3CC3)nc3ccccc23)c(OC)c1 | -18 | 8 | 20 | 0 | -13 | 18
CC(=O)N(c1cc(C)ccc1C)c1ccccc1[N+](=O)[O-] | x | x | -3 | x | x | x
Cc1ccc(C)c(Nc2c([N+](=O)[O-])cc(C(=O)N3CC(=O)Nc4ccccc43)cc2[N+](=O)[O-])c1 | 7 | 9 | -11 | 78* | 22 | 40
CC(C)C(=O)Nc1ccc(N2CCN(c3ccc(F)cc3)CC2)cc1 | -2 | 8 | -1 | 3 | 15 | 9
Cc1cc(C2(c3ccc(O)c(C)c3)OC(=O)c3ccccc32)ccc1O | 10 | -10 | -7 | 5 | -8 | 30
CCc1nc(N2CCCCC2C(=O)O)c2oc3ccccc3c2n1 (stereo not drawn) | -9 | 9 | 0 | 18 | 3 | -15
CC1Sc2ccc(S(=O)(=O)N3CCC(C(=O)Nc4ccc(Cl)cc4)CC3)cc2NC1=O (stereo not drawn) | -14 | -17 | 69* | -20 | 30 | 39

Bioassay records deposited in PubChem BioAssay by several laboratories.
